# Screens deposited in PubChem BioAssay by National Center for Advancing Translational Sciences (NCATS).
# G9a block – G9a (human) methyltransferase inhibition. Q96KQ7. G9a H3K9 monomethylation, AlphaScreen, 2 h. Potency, µM (doses to about 102 µM), for inactives: top-dose activity, negative = inhibition, hits mostly inhibitors. actives 8.8% (n = 350,000); further: on the % scale 0 is the no-effect control and ±100 the full control effect; nearly all actives have a fitted effect of over 75% in size
# Target sequence (Q96KQ7 913-1193 limits assumed): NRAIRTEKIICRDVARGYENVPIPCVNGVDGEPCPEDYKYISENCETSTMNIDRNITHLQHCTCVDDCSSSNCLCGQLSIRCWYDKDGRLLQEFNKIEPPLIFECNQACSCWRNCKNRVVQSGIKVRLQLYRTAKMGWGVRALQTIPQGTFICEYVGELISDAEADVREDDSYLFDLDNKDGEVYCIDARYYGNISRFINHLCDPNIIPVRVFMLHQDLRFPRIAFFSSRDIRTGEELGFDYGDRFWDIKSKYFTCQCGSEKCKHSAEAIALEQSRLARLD
#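 AlphaScreen detection with an anti-monomethyl H3K9 antibody quantified product after a 2 h room-temperature reaction containing 500 nM biotinylated H3K9 peptide, 20 µM SAM and 20 nM enzyme, which had been preincubated 15 min with compound.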
# HP1b binding inh – HP1-beta chromodomain-methylated histone interaction inhibition | AID 540317 | Potency, µM (top dose mostly 114 µM), for inactives: at the top dose activity change, negative = inhibition, actives largely listed as inhibitors | AlphaScreen HP1-beta / biotin-H3K9me3 peptide binding | actives 0.56% (n = 390,000) | P83916; further: nearly all actives have a fitted effect of over 70% in size
# Target sequence (P83916 whole entry, looked up): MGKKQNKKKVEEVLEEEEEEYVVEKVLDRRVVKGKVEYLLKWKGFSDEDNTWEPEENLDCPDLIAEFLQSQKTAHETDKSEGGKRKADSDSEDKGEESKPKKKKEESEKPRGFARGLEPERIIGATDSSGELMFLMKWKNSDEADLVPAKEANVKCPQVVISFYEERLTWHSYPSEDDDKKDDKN
#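 Compound inhibition of the preformed complex between 50 nM HP1-beta and 50 nM biotinylated H3K9me3 peptide was read by AlphaScreen. Buffer was PBS pH 7.4 with 0.01% Tween-20. Incubations ran 30 min at room temperature, with 10 ug/mL donor/acceptor beads.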
# L3MBTL1 inh – inhibitors of human L3MBTL1 | Q9Y468 | AlphaScreen L3MBTL1–H3K9me1 peptide binding | Potency, µM (top dose mostly 57.1 µM), for the others: top-dose activity, negative = inhibition, hits mostly inhibitors | actives 0.66% (n = 230,000) | AID 485360; further: on the % scale 0 is the no-effect control and ±100 the full control effect; nearly all actives have a fitted effect of over 60% in size
#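 Read-out is AlphaScreen signal from streptavidin donor and nickel chelate acceptor beads (10 ug/mL final each) bridging L3MBTL1 (50 nM) and biotinylated K9-monomethylated H3(1-15) peptide (75 nM), after 30 min compound exposure at room temperature.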
# JMJD2A Tudor inh – JMJD2A Tudor domain (human) inhibition | actives 4.4% (n = 390,000) | AlphaScreen JMJD2A-Tudor / H3K4me3 peptide binding | O75164 | Potency, µM (doses to about 114 µM), for inactives: at the highest dose activity change, negative = inhibition, usual class: inhibitors | AID 504339; further: on the % scale 0 is the no-effect control and ±100 the full control effect; nearly all actives have a fitted effect of over 50% in size
# Sfp inh – inhibitors of Bacillus subtilis Sfp phosphopantetheinyl transferase; AID 1490; Potency, µM, for the others: largest response in the series, negative = inhibition, hits mostly inhibitors; Q9F4F7; Biochemical Sfp PPTase activity, qHTS; actives 3.5% (n = 310,000);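 further: the enzyme is Sfp with the accession as filed and its product quenches rhodamine fluorescence; 0% = enzyme reaction without inhibitor and -100% = no enzyme wells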
#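 Sfp 15 nM + cpd, 15 min RT; start w/ rhodamine-CoA 5 uM, BHQ-2-YbbR 12.5 uM (final); 50 mM Hepes pH 7.6, 10 mM MgCl2, 0.01% NP-40, 0.01% BSA; read 525/598 nm at 0 and 30 min.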
# BAZ2B inh – inhibitors of human BAZ2B bromodomain | Q9UIF8 | AlphaScreen BAZ2B-H3K14Ac peptide displacement | Potency, µM (doses to about 114 µM), for the others: at the top dose activity change, negative = inhibition, actives largely listed as inhibitors | actives 4.4% (n = 360,000) | AID 504333; further: on the % scale 0 is the no-effect control and ±100 the full control effect; nearly all actives have a fitted effect of over 60% in size
#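 Protein-peptide AlphaScreen: BAZ2B 50 nM, b-H3K14Ac 50 nM, 1x PBS pH 7.4 + 0.01% Tween-20. Preincubation 30 min RT; cpd 30 min RT (top 110 uM); beads 20 min RT, light-protected.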
# The depositor's hits bear a star; u = inconclusive; x = no result given; ! = not confirmed by another sample; [ ] = dose if it differs, or a comment. Only some compounds are listed: those with a hit (about 12% of all), similar ones and a draw of the others. The call rests on the fitted dose curve; in most records, active means well fitted curve in the direction sought with a large enough effect; inconclusive means small, poorly fitted or top-dose-only effect, or another doubt; inactive means no such curve, though single readings can be large; an effect the other way counts as inactive or inconclusive. Potency means the concentration at half of the fitted maximal effect.
SMILES,G9a block,HP1b binding inh,L3MBTL1 inh,JMJD2A Tudor inh,Sfp inh,BAZ2B inh
O=C(Nc1nccs1)OCc1ccccc1,x,12.1%,x,-10.3%,x,x
COc1ccc(-n2ncc(C(=O)NCc3cccs3)c2C2CCN(C(=O)OC(C)(C)C)CC2)cc1,9.6%[59 µM],-9.9%,x,u,x,-5.7%[57.1 µM]
CCOc1ccc2nc(NC(=O)CSCC(=O)Nc3cc(C)on3)sc2c1,-33.8%[0.501 µM],29.6%,1.5%,-9.0%,x,-13.8%
CCN(CC(=O)Nc1c(F)cccc1F)C(=O)C1(c2ccccc2)CC1,16.3%,3.0%,x,-9.0%,15.4%,-4.9%
Cc1ccccc1S(=O)(=O)NCC1CCCO1 (stereo not given),4.0%,14.7%,4.0%,-9.0%,17.5%,4.7%
COC(=O)[C@@]1(Cc2ccc(OC)cc2)[C@H]2c3cc(C(=O)N4CCCC4)n(CCO)c3C[C@H]2CN1C(=O)c1ccccc1,50.1µM*,10.2%,-6.7%,-28.9%,-6.4%,-31.8%
CCOc1ccccc1N1CCN(C2=C(NS(=O)(=O)c3cccs3)C(=O)c3ccccc3C2=O)CC1,u,u,x,8.91µM*,u,8.91µM*
Cc1ccc(C)c(C(=O)COc2ncnc3ccccc23)c1,-1.4%,-12.2%,4.4%,2.2%,1.6%,-3.6%
CC(=O)Nc1ccc(NC(=O)CSc2nnc(NC(=O)c3ccc(Br)o3)s2)cc1,15.8µM*,35.1%,x,-19.7%,4.4%,u
O=C(O)c1ccc(N/N=C/c2ccc(C(F)(F)F)cc2)cc1,35.5µM*,-7.2%,-16.8%,-34.9%,-0.5%,u
COc1cccc(-c2nc(CC(=O)O)cs2)c1OC,-8.3%[12.7 µM],32.4%,x,4.6%[57.1 µM],3.7%,-7.7%
COC(=O)[C@@]1(Cc2ccc(F)cc2)[C@H]2c3cc(C(=O)N(C)C)n(Cc4cc(F)c(F)c(F)c4)c3C[C@H]2CN1C(=O)c1ccccc1,x,x,x,x,2.1%,x
CNC(=S)N1N=C(c2ccc(C)cc2)CC1c1ccc(N(C)C)cc1 (stereo not given),14.1µM*,50.1µM*,u,31.6µM*,u,10µM*
O=C1C(NS(=O)(=O)c2ccc(Br)cc2)=C(N2CCCCC2)C(=O)c2ccccc21,8.91µM*,10µM*,x,8.91µM*,-6.1%,5.01µM*
Cc1nc2nc(C)c(NS(=O)(=O)c3ccc4c(c3)CCCC4)c(=O)n2[nH]1,70.8µM*,-16.1%,x,3.5%,16.0%,-6.2%
CCCCCCNC(=O)CC(NS(=O)(=O)c1ccc(NC(C)=O)cc1)C(C)C (stereo not given),39.8µM*,44.0%,-1.2%,-2.9%,8.9%,1.6%
N#CC1(NC(=O)CSc2n[nH]c(-c3ccccc3)n2)CCCCC1,8.91µM*,32.4%,-2.0%,-10.3%,x,-3.3%
COc1ccccc1-n1nnnc1SCC(=O)NC1CCCCC1,22.1%,21.1%[57 µM],x,2.2%,4.9%,-6.1%
CCCN1CCc2c(sc(NC(=S)NC(=O)c3ccccc3)c2C#N)C1,10µM*,u,x,u,50.1µM*,u
COc1ccccc1-n1cc2c([N+](=O)[O-])cc([N+](=O)[O-])cc2n1,10µM*,24.8%,x,-26.8%,7.7%,u
Cc1ccc(C(=O)CSc2nnc(-c3cccnc3)n2N)cc1,31.6µM*,12.7%,-1.9%,50.1µM*,0.6%,-5.8%
COc1cc(S(=O)(=O)NCCc2ccc3c(c2)OCO3)ccc1-n1cnnn1,56.2µM*,10.7%,-5.9%,-9.2%,3.5%,-7.0%
C=CCN(c1ccccc1)S(=O)(=O)c1ccc2c(c1)N(C(C)=O)CCO2,3.9%,42.7%,x,-17.6%,15.3%,-22.5%
O=C(NC1CCCCC1)C(c1ccncc1)N(Cc1ccccc1)C(=O)c1ccc(-c2ccccc2)[nH]1 (stereo not given),27.8%[0.501 µM],-17.5%,-23.7%,u,-1.9%,u
O=C(Nc1ccc(S(=O)(=O)N2CCOCC2)cc1)c1ccc(S(=O)(=O)N2CCOCC2)cc1,u,26.7%,x,-4.9%,3.7%,8.6%
SMILES,G9a block,HP1b binding inh,L3MBTL1 inh,JMJD2A Tudor inh,Sfp inh,BAZ2B inh
COC(=O)NC(c1ccccc1)C(C(=O)OC)C(=O)OC (stereo not given),x,x,x,x,5.6%,x
CCn1c(C)c(C)c2cc(C(=O)NCCc3ccco3)ccc21,50.1µM*,-11.2%,x,u,-5.9%,u
Cc1nc(N[C@@H](Cc2c[nH]c3ccccc23)C(=O)O)c2oc3ccccc3c2n1,5.62µM*,27.3%,-10.7%,-22.7%,11.6%,56.2µM*
N#Cc1cc2c([nH]c1=O)CCCC2,-13.1%[59 µM],48.3%,x,2.7%,10.5%,-6.4%
S=c1[nH]nc(CN2CCCCC2)n1Cc1ccccc1,22.4µM*,20.7%,x,12.6µM*,15.0%,-22.8%
COc1cc(/C=N/n2c(C)nnc2C)cc(OC)c1OC,-4.6%,49.4%,x,17.3%,20.6%,-3.6%
CCOc1cc(N2CCOCC2)c(OCC)cc1NC(=O)c1nn(CC)c(=O)c2ccccc12,u,-39.9%,-7.9%,50.1µM*,x,50.1µM*
CC1(C)NC(=O)N(CC(=O)OCC(=O)N2CCN(S(=O)(=O)c3ccccc3)CC2)C1=O,-3.2%,26.6%,7.6%,-6.8%,x,0.5%
COc1ccc2cc(-c3[nH]ncc3CN3CCCN(c4ccccc4)CC3)ccc2c1,x,20µM*,-15.2%,35.5µM*,-2.4%,31.6µM*
COc1ccc(-c2ccc(N(C)C)cc2)cc1[C@H]1[C@H]2C=CC[C@@H](C)[C@@H]2C(=O)N1Cc1ccccc1,u,u,x,5.62µM*,-1.7%,u
Cc1nnc2c(-c3ccccc3)nc3ccccc3n12,-2.4%[12.7 µM],17.9%,x,11.9%,11.5%,-5.9%
O=C(NCc1ccccc1F)C(=O)NCC(c1cccs1)S(=O)(=O)c1cccs1 (stereo not given),23.0%[59 µM],8.9%,x,-3.2%,x,-13.3%
COc1ccc(N2CCN(CC(O)COc3ccc(F)cc3)CC2)cc1 (stereo not given),15.8µM*,-7.9%,x,u,-1.7%,u
CN(C)c1ccc(Nc2nc(N)c3ccccc3n2)cc1,10µM*,31.6µM*,u,39.8µM*,25.1µM*,14.1µM*
COc1cc2c(cc1OC)CN(C(=O)C1CCC(=O)N(CCCN3CCOCC3)C1)CC2 (stereo not given),x,29.7%,x,-9.8%,7.5%,-3.3%
CCn1c(=S)[nH]c2cc(Cl)ccc21,x,46.7%,x,-12.8%,-7.8%,-7.8%
CCOc1ccc(C(=O)NCC(C)C)cc1,0.891µM*,16.8%,x,6.3%[57.1 µM],1.4%,8.1%
COc1cccc(OC)c1OCCCNC1CCCC1,x,u,10.8%,25.1µM*,-21.9%,u
COc1cccc(N2C(=NC(=O)c3ccccc3)SC3CS(=O)(=O)CC32)c1 (stereo not given),20.9%[59 µM],0.6%,x,-5.3%,13.1%,0.1%
O=C1ON=C(c2ccccc2)/C1=C/c1ccc(O)c(O)c1,25.1µM*,8.91µM*,x,14.1µM*,50.1µM*,28.2µM*
